The values that follow come from PubChem BioAssay.

The source made the active and inactive calls. Unless noted, no rule for the calls is given here.

The nature of experiment [1]: anti-His antibody binders, primary screen, artefact control for SMM control protein annotation, biochemical, small-molecule microarray, 635 nm fluorescence (AID 1128).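 Also: score merges feature fluorescence with signal-to-noise for each printed compound spot.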 Conditions: anti-His Alexa647 antibody binding, higher = more signal.
Experiment [2] concerns Human papillomavirus type 1a E7 protein (residues 1-88). In words: HPV1a E7 small-molecule binders, primary screen, biochemical, small-molecule microarray, residues 1-88, 635 nm (AID 1129). Conditions: small-molecule microarray binding, fluorescence 635 nm; higher = more signal.
Experiment [3] has as its target Focal adhesion kinase 1 (Homo sapiens) (UniProt Q05397). In words: small-molecule microarray binders of FAK, primary screen, biochemical, 635/667 nm fluorescence, BSA, DTT (AID 1130).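 Also: composite of spot emission at 667 nm and signal to noise over triplicate slides.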 The following applies: PTK2 binding, 635 nm fluorescence, higher = more signal.
Experiment [4] relates to Fibrinogen (Alexa647-labelled). Nature of the experiment: fibrinogen binders on compound microarrays, profiling panel, artefact control for SMM control-protein annotation, biochemical, small-molecule microarray, 635/667 nm fluorescence (AID 1131).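 Also: z-score merges 667 nm fluorescence with per-spot signal-to-noise over triplicate slides.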 Conditions: fibrinogen-A647 binding fluorescence, higher = more signal.
For experiment [5], the target named is Follistatin (Homo sapiens) (UniProt P19883). Nature of the experiment: follistatin binders on small-molecule microarrays, primary screen, biochemical, small-molecule microarray, 635/667 nm fluorescence (AID 1132). The following applies: FST binding, 635 nm fluorescence, higher = more signal.
Experiment [6] concerns the target Fibroblast growth factor 2 (Homo sapiens) (UniProt P09038). Nature of the experiment: FGF2 binders on small-molecule microarrays, primary screen, biochemical, small-molecule microarray, 635/667 nm fluorescence (AID 1133). Conditions: small-molecule microarray binding, FGF2, fluorescence 635/667; higher = more signal.
The nature of experiment [7]: mitochondrial membrane potential change in A549 cells, profiling panel, cell-based, JC-1 fluorescence, basal, 24 h, 100 nL (AID 1138).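 Also: A549 lung adenocarcinoma cells under basal conditions with no added stimulus; test concentration not given here.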 The following applies: higher = more signal.
For another experiment, the system named is Lefty1. Nature of the experiment: Lefty1 binders on small-molecule microarrays, primary screen, biochemical, small-molecule microarray, 635/667 nm fluorescence (AID 1139). Conditions: small-molecule microarray binding, fluorescence 635/667; higher = more signal.
Experiment [8] concerns wheat germ agglutinin (Triticum aestivum), Alexa647-labelled. In words: wheat germ agglutinin binders on compound microarrays, profiling panel, artefact control for SMM control-protein annotation, biochemical, small-molecule microarray, 635/667 nm fluorescence (AID 1140).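 Also: score merges 667 nm feature emission with signal to noise over triplicate slides.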 The following applies: WGA-A647 binding, 635 nm fluorescence, higher = more signal.
Experiment [9] addresses Luciferin 4-monooxygenase (Photinus pyralis) (UniProt P08659). Nature of the experiment: firefly luciferase enzyme inhibitors, primary screen, biochemical, luminescence, purified enzyme, 2006 set (AID 1141).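 Also: cell-free assay with purified firefly luciferase at 100 ng per well in PBS; test concentration not given here.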 Conditions: SteadyGlo luminescence, 30 min, higher = more signal, called active from +8 up or from −8 down.
Experiment [10] has as its system Wnt5a (protein binding on small-molecule microarray). In words: Wnt5a binders on small-molecule microarray, primary screen, biophysical, 635/667 nm fluorescence (AID 1142).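 Also: fluorescence read at 667 nm with signal to noise per printed feature.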 Conditions: 635 nm fluorescence, higher = more signal.
The nature of experiment [11]: cell viability in Huh7 cells, primary screen, cytotoxicity control for HCV replication inhibitor project, CellTiter-Glo luminescence, basal, 48 h (AID 1143).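 Also: Huh7 hepatoma cells carrying a hepatitis C replication reporter with no stimulus; test concentration not given here.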 Conditions: Huh7 HCV replicon, higher = more signal, called active from +8 up or from −8 down.
A short description of experiment [12]: P. aeruginosa biofilm formation inhibitors, primary screen, PAO1 strain, BacTiter-Glo luminescence, LB-PBS (AID 1144). Conditions: 12 h, higher = more signal.
A short description of experiment [13]: CREB reporter modulators without forskolin, primary screen, cell-based, PC12, CRE-LacZ reporter, unstimulated (AID 1145). The following applies: no forskolin, luminescence, 4.5 h, higher = more signal, called active from +8 up or from −8 down.
Experiment [14] in a line: CREB reporter modulators under forskolin, primary screen, cell-based, PC12, CRE-LacZ reporter, forskolin-stimulated (AID 1146).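 Also: PC12 cells with 6xCRE LacZ reporter stimulated by forskolin 10 µM; beta-galactosidase reporter signal reflecting CREB driven transcription.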 The following applies: luminescence, 4.5 h, higher = more signal, called active from +8 up or from −8 down.
In experiment [15] the target is Streptavidin (Streptomyces avidinii) (UniProt P22629). In words: streptavidin binders on small-molecule microarray, primary screen, artefact control for SMM compound annotation, biophysical, 635/667 nm fluorescence (AID 1147).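 Also: signal reflects streptavidin binding to arrayed compounds as a control protein.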 The following applies: streptavidin binding, higher = more signal.
The nature of experiment [16]: small-molecule binders of probe aInhba, primary screen, biochemical, small-molecule microarray, 635/667 nm fluorescence (AID 1148).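 Also: score merges 667nm spot fluorescence with signal-to-noise for antibody binding to printed compounds.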 The following applies: higher = more signal.
Experiment [17] has as its target Torsin-1A (Homo sapiens) (UniProt O14656). Nature of the experiment: torsin A binders from cell lysate, primary screen, small-molecule microarray, wild-type, 635/667 nm (AID 1149). The following applies: COS7 hTOR1A-WT lysate, 635 nm fluorescence, higher = more signal.
For experiment [18] the target is unchanged. Nature of the experiment: small-molecule binders of mutant TOR1A in lysate, primary screen, cell lysate, small-molecule microarray, COS7 lysate, 635/667 nm fluorescence (AID 1150).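 Also: score pools 667 nm emission and signal to noise measuring lysate protein binding.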 The following applies: COS7 hTOR1A mutant lysate, 635 nm fluorescence, higher = more signal.
The test system of experiment [19] is Sonic hedgehog protein (Shh). In words: small-molecule binders of Shh protein, primary screen, biochemical, small-molecule microarray, 635/667 nm fluorescence (AID 1151).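 Also: Shh protein binding to compounds spotted on small-molecule microarray slides; score combines spot fluorescence intensity with signal-to-noise across triplicate slides.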 The following applies: small-molecule microarray binding, 635 nm fluorescence; higher = more signal.

Sequence of Focal adhesion kinase 1 (Homo sapiens) (Q05397 whole entry, looked up): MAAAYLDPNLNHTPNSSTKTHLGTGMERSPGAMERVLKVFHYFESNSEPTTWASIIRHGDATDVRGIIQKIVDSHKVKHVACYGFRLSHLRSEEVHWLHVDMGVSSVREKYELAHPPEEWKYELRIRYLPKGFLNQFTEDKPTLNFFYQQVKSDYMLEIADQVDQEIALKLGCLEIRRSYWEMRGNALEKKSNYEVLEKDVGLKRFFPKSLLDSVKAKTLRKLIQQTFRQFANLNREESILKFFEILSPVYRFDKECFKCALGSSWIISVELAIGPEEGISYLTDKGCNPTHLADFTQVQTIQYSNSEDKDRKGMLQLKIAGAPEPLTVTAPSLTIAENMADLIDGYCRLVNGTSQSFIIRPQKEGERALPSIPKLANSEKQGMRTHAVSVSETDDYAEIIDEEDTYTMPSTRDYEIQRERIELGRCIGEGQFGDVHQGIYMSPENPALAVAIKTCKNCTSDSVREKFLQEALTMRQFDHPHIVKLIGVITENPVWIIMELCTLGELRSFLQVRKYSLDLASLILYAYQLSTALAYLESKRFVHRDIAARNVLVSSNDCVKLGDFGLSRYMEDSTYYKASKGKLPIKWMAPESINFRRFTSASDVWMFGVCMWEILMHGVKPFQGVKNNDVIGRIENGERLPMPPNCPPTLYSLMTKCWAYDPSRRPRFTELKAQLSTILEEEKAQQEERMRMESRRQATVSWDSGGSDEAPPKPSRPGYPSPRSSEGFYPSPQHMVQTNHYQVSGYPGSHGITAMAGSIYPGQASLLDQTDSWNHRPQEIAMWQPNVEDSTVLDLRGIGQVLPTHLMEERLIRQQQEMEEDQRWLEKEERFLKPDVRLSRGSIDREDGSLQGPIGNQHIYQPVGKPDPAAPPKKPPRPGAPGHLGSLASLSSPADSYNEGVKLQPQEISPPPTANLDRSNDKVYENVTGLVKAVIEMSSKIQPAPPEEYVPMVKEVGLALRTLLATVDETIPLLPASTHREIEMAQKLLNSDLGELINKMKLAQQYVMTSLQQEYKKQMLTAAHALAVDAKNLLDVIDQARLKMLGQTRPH
Sequence of Torsin-1A (Homo sapiens) (O14656 whole entry, looked up): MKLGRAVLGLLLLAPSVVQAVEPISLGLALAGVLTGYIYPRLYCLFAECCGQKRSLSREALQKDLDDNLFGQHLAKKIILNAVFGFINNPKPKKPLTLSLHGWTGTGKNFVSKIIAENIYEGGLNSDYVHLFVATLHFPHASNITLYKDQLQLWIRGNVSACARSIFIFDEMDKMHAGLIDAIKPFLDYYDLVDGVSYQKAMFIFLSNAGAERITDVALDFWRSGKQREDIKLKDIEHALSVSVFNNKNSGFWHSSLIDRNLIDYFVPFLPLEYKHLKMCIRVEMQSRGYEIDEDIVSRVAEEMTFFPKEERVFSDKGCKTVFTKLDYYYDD
Sequence of Luciferin 4-monooxygenase (Photinus pyralis) (P08659 whole entry, looked up): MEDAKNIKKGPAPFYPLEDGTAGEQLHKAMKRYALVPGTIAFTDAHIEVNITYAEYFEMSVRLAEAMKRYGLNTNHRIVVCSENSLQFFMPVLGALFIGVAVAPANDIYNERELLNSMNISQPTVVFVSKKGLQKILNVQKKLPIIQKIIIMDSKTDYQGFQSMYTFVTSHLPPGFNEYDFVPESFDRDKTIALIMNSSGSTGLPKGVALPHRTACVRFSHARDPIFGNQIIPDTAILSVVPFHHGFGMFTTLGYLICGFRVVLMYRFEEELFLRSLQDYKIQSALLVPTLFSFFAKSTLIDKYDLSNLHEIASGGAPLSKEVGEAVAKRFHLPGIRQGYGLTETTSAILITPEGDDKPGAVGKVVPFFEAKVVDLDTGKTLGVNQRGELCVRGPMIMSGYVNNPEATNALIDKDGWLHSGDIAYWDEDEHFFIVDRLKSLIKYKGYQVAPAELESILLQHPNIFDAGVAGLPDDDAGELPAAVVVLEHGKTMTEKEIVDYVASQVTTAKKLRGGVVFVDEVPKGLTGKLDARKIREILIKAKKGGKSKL
Sequence of Fibroblast growth factor 2 (Homo sapiens) (P09038 whole entry, looked up): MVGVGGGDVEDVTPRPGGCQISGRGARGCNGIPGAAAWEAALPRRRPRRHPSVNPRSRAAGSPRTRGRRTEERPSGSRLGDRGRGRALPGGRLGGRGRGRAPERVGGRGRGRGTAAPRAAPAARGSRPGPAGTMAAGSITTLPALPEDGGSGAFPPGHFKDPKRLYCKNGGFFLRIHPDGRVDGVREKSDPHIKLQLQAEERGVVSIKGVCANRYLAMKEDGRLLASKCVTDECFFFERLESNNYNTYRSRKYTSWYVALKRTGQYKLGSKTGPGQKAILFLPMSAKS
Sequence of Streptavidin (Streptomyces avidinii) (P22629 whole entry, looked up): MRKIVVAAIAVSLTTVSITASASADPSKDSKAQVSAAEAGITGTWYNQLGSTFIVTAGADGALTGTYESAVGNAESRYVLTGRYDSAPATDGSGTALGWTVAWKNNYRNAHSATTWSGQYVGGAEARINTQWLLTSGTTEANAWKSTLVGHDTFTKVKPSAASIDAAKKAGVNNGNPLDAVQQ
Sequence of Follistatin (Homo sapiens) (P19883 whole entry, looked up): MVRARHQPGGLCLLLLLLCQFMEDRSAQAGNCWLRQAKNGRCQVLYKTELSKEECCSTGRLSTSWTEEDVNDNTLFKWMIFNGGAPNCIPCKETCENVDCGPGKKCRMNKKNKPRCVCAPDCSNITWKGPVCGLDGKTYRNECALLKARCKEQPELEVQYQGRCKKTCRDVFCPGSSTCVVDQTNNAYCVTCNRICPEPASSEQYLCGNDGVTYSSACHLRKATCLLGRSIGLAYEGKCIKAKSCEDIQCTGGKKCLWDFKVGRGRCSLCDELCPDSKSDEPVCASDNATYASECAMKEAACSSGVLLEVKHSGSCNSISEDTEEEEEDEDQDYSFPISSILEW

In the case of `COC(=O)C(CC#Cc1ccc2c(c1)[C@]1(C(=O)N2)[C@H](C(=O)O)[C@H]2C(=O)O[C@H](c3ccccc3)[C@H](c3ccccc3)N2[C@@H]1c1ccc(O)cc1)C(=O)OC`, the composite z-score in experiment [1] was 1.54; in experiment [2], -0.133; in [3] it was -0.13; in [4], -0.422; in experiment [5], -0.0501; in [6] it was -0.328. Further, the composite z-score is -0.574 in the experiment with Lefty1; -0.163 in [8]; -0.265 in experiment [10]; -0.641 in experiment [15]; -0.0405 in [16]; -0.21 with Torsin-1A (Homo sapiens) [17]. Moreover, the composite z-score was 0.446 with Torsin-1A (Homo sapiens) [18] and -0.613 in experiment [19]. Further, the z-score is -0.573 in experiment [7]; 0.217 (inactive) in [9]; 0.674 (inactive) in experiment [11]; -0.208 (inactive) in [12]; -0.467 (inactive) in experiment [13]; -0.686 (inactive) in experiment [14].
In the case of `C=CCOC(=O)[C@@H]1[C@H]2C(=O)O[C@H](c3ccccc3)[C@H](c3ccccc3)N2[C@H](c2ccc(OCCOC(=O)[C@@H]3C[C@@H]4C(=O)N5CCC[C@H]5C(=O)N4[C@@H]3c3ccc(O)cc3)cc2)[C@@]12C(=O)Nc1ccc(I)cc12`, the composite z-score in [1] turned out to be 0.426; in experiment [2] it was 1.19; in experiment [3], 0.928; in experiment [4] it was 0.837; in [5], 1.29; in [6], 1.2. Also, the composite z-score in the experiment with Lefty1 was 0.793; in experiment [8], 0.635; in experiment [10], 0.0017; in [15], 1.11; in experiment [16] it was -0.101; in the experiment with Torsin-1A (Homo sapiens) [17] it was 0.711. Also, the composite z-score was 0.878 with Torsin-1A (Homo sapiens) [18] and 1.82 in experiment [19]. The z-score in experiment [7] was -1.58; in experiment [9], -0.291 (inactive); in [11], -1.51 (inactive); in experiment [12], -1.72 (inactive); in [13], -1.48 (inactive); in [14] it was -1.75 (inactive).
For the compound `[N-]=[N+]=NCc1ccccc1C[C@]1(C(=O)NCC(O)CO)N=C(c2ccc(OCCCO)cc2)O[C@H]1c1ccccc1` (stereo not given in full), the composite z-score was 0.375 in [1]; -0.116 in experiment [2]; -0.294 in experiment [3]; -0.231 in experiment [4]; 0.263 in experiment [5]; -0.476 in experiment [6]. In addition, the composite z-score with Lefty1 was -1.5; in experiment [8] it was 0.228; in experiment [10] it was 0.185; in experiment [15], 0.236; in experiment [16], 0.109; with Torsin-1A (Homo sapiens) [17], 0.381. The composite z-score is 0.777 with Torsin-1A (Homo sapiens) [18] and -1.52 in experiment [19]. Besides, the z-score is -0.077 in experiment [7]; -0.263 (inactive) in [9]; -3.58 (inactive) in [11]; 0.55 (inactive) in experiment [12]; 1.87 (inactive) in experiment [13]; -0.621 (inactive) in experiment [14].
As for `CC1CC/C=C\[C@H]2OC34C=CCN(C(C)(C)C)C(=O)[C@H]3N(CCCCCCO)C(=O)[C@@H]4C2C(=O)O1` (stereo not given in full), the composite z-score in [1] was 1.65; in experiment [2], -0.572; in experiment [3], -0.61; in experiment [4], -0.988; in experiment [5], -0.49; in experiment [6], -0.635. The composite z-score with Lefty1 was -0.349; in experiment [8] it was -0.872; in [10], -0.293; in [15], -0.727; in [16], -0.224; in the experiment with Torsin-1A (Homo sapiens) [17], -0.67. The composite z-score with Torsin-1A (Homo sapiens) [18] is -0.433; in [19], 0.611. Also, the z-score is 0.699 in experiment [7]; -0.939 (inactive) in experiment [9]; 0.553 (inactive) in experiment [11]; 0.0917 (inactive) in [12]; 0.74 (inactive) in experiment [13]; -0.21 (inactive) in experiment [14].
